Reference: the supplement of paper PMC10849652
Targets with a hit are over-represented here; the source holds about 7,900 in all. About 0.6% of all pairs of compound and target were hits.

Experiments:
Experiment in all cases: log2 fold change, soluble protein after heating vs DMSO (PISA); higher = thermal stabilisation; K562 cells, 10 uM, 30 min; active = over 0.2 and 3.5 SD of the protein, either way, in both replicates (recomputed)
[1] = compound: C/C(=N\NC(=O)C1=CC(=CC=C1)S(=O)(=O)N2CCOCC2)/C3=C(C=CC(=C3)Cl)O
Procedure, shortened: (§1)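 K562 cells at 2×10^6 cells/mL were exposed to 10 μM compound for 30 min, then aliquots were heated for 3 min across 48°C-58°C, pooled, and extracted in PBS containing 0.5% NP-40 at 4°C. The supernatant after 21,000xg for 90 min was taken as soluble protein and measured by TMTpro 16plex LC-MS/MS with channel sums equalised. Thermal stability is reported relative to control samples, with values from duplicates. Fold changes are given on a log2 scale.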

[2] = compound: C1=CC(=C(C=C1Cl)C2=NC3=NC=CN=C3C(=N2)NC4=CC=NC=C4)F
Procedure, shortened: as §1

[3] = compound: C1=CC2=C(C=CC(=C2)/C=C\3/C(=O)NC(=NCC4=CC=CS4)S3)N=C1
Procedure, shortened: as §1

[4] = compound: C1=CC2=NC=CN=C2C=C1/C=C/3\C(=O)NC(=O)S3
Procedure, shortened: as §1

[5] = compound: C1=CC=C2C(=C1)C3=NNC4=CC=CC(=C43)C2=O
Procedure, shortened: as §1

[6] = compound: C1CCN(C1)C(=O)NC2=CC=CC(=C2)NC3=NC=C(C(=N3)NCCC4=CN=CN4)Br
Procedure, shortened: as §1

[7] = compound: C1CN(CCC1(CC2=CC=C(C=C2)Cl)N)C3=NC=NC4=C3C=CN4
Procedure, shortened: as §1

IRAK-1-4 Inhibitor I = compound: C1COCCN1CCN2C3=CC=CC=C3N=C2NC(=O)C4=CC(=CC=C4)[N+](=O)[O-] [IRAK-1-4 Inhibitor I]
Procedure, shortened: as §1

ibrutinib = compound: C=CC(=O)N1CCC[C@@H](n2nc(-c3ccc(Oc4ccccc4)cc3)c3c(N)ncnc32)C1 [ibrutinib]
Procedure, shortened: as §1

[8] = compound: CC(=O)c1cnc2ccc(-c3cc(Cl)c(O)c(Cl)c3)nc2c1N[C@H]1CC[C@H](CN(C)C)CC1
Procedure, shortened: as §1

[9] = compound: CC(C)(O)CC(=O)NCCn1ccc2ncnc(Nc3ccc(Oc4cccc(C(F)(F)F)c4)c(Cl)c3)c21
Procedure, shortened: as §1

pinometostat = compound: CC(C)N(C[C@H]1O[C@@H](n2cnc3c(N)ncnc32)[C@H](O)[C@@H]1O)[C@H]1C[C@@H](CCc2nc3cc(C(C)(C)C)ccc3[nH]2)C1 [pinometostat]
Procedure, shortened: as §1

[10] = compound: CC1=C(C2=C(C=C1)C(=O)C3=CC=CC=C3N2CCCN)C
Procedure, shortened: as §1

erlotinib = compound: C#Cc1cccc(Nc2ncnc3cc(OCCOC)c(OCCOC)cc23)c1 [erlotinib]
Procedure, shortened: as §1

[11] = compound: C1=CC(=CC=C1C2=NC3=C(N2)C=C(C=C3)C(=O)N)OC4=CC=C(C=C4)Cl
Procedure, shortened: as §1

[12] = compound: CC(C)C1=C2N=C(C=C(N2N=C1)NCC3=CC=CC=C3)NCCCCCCN
Procedure, shortened: as §1

[13] = compound: CC1=C(C(CC(=O)N1)C2=CC=C(C=C2)C(F)(F)F)C(=O)NC3=C(C=C4C(=C3)C=NN4)F
Procedure, shortened: as §1

[14] = compound: C1=CC=C(C=C1)C2=NC(=C(N2)C3=CC=NC=C3)C4=CC(=C(C=C4)Cl)O
Procedure, shortened: as §1

ralimetinib = compound: CC(C)(C)Cn1c(N)nc2ccc(-c3[nH]c(C(C)(C)C)nc3-c3ccc(F)cc3)nc21 [ralimetinib]
Procedure, shortened: as §1

[15] = compound: CC(C)C[C@@H](C=O)NC(=O)[C@H](CC(C)C)NC(=O)[C@H](CC(C)C)NC(=O)OCc1ccccc1
Procedure, shortened: as §1

Measured: log2 fold change

FAM193B (UniProt Q96PV7)
inactive: [1] -0.127 | [2] -0.311 | [3] -0.085 | [4] 0.068 | [5] -0.101 | [6] -0.133 | [7] -0.483 | IRAK-1-4 Inhibitor I -0.049 | ibrutinib -0.266 | [8] -0.03 | [9] -0.05 | pinometostat 0.112 | [10] -0.181

ENTPD7 (UniProt Q9NQZ7)
Sequence of UniProt Q9NQZ7 (Q9NQZ7 whole entry, looked up): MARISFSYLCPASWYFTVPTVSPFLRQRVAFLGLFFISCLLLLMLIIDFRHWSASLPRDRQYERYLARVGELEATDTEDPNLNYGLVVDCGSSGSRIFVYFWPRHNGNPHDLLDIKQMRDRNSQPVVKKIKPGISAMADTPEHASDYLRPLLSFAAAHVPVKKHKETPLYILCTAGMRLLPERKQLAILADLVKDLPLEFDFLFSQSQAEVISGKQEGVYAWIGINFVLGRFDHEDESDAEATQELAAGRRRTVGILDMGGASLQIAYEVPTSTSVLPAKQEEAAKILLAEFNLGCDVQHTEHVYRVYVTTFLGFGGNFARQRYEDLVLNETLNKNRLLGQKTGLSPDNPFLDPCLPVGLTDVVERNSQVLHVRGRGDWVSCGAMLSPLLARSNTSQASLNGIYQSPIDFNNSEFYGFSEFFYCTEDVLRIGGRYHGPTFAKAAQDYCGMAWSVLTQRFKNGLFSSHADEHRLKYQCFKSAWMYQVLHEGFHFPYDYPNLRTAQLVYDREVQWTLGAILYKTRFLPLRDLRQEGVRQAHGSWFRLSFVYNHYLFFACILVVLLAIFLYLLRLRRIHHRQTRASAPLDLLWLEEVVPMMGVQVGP
inactive: erlotinib 0.096 | [2] -0.028 | [11] -0.181 | [4] 0.063 | [6] -0.042 | [7] 0.037 | IRAK-1-4 Inhibitor I -0.146 | ibrutinib -0.013 | [9] 0.181 | [12] -0.043 | pinometostat -0.009 | [13] -0.022 | [10] -0.016

EPHX2 (UniProt E5RI53)
inactive: [2] 0.037 | [4] -0.082 | ibrutinib 0.085 | [9] 0.071

FAM160A2 isoform 2 (UniProt Q8N612)
inactive: [2] 0.2 | [4] -0.012 | [14] -0.134 | [6] -0.071 | [7] 0.027 | IRAK-1-4 Inhibitor I 0.029 | ibrutinib -0.003 | ralimetinib -0.029 | [9] -0.326 | [15] 0.013 | pinometostat 0.004 | [13] -0.146 | [10] 0.102

EEF1D isoform 3 (UniProt P29692)
Sequence of UniProt P29692 (P29692 whole entry, looked up): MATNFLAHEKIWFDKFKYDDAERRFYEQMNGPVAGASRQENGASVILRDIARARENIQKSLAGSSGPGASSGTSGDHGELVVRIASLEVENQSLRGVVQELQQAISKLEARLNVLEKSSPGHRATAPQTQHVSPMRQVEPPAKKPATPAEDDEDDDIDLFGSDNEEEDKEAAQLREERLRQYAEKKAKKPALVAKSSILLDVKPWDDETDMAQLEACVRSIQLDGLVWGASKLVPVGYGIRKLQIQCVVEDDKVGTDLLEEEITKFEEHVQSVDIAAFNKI
inactive: erlotinib -0.009 | [11] 0.009 | [6] -0.16 | [7] -0.087 | [12] -0.27 | [10] 0.605

DDB1 isoform 2 (UniProt Q16531)
inactive: [2] 0.017 | [4] 0.205 | ibrutinib -0.034 | [9] 0.078

ELMO1 (UniProt Q92556)
inactive: erlotinib 0.111 | [2] -0.079 | [11] -0.001 | [4] 0.037 | [14] -0.308 | IRAK-1-4 Inhibitor I -0.022 | ibrutinib -0.176 | ralimetinib 0.069 | [9] -0.091 | [12] -0.094 | pinometostat -0.161 | [13] 0.037
active: [15] 0.761

DERPC (UniProt P0CG12)
inactive: erlotinib 0.197 | [11] -0.346 | [4] 0.078 | [14] -0.034 | IRAK-1-4 Inhibitor I -0.077 | ibrutinib 0.004 | ralimetinib 0.017 | [12] -0.003 | [15] -0.029 | pinometostat 0.161 | [13] 0.066

DHRS13 (UniProt Q6UX07)
Sequence of UniProt Q6UX07 (Q6UX07 whole entry, looked up): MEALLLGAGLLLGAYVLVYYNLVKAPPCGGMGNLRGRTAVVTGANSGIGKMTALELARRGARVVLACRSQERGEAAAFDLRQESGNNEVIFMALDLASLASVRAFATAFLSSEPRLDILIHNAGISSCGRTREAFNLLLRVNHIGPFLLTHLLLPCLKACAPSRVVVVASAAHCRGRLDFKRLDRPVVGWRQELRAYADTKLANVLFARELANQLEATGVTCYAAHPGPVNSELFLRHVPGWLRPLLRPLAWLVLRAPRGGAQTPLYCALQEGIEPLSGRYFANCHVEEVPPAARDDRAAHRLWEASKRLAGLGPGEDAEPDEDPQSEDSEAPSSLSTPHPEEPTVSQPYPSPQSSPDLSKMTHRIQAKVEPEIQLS
inactive: erlotinib 0.014 | [1] 0.043 | [11] -0.006 | [3] 0.037 | [14] 0.073 | [5] 0.047 | [6] -0.009 | [7] 0.065 | IRAK-1-4 Inhibitor I -0.275 | [8] -0.051 | ralimetinib 0.035 | [12] -0.007 | [15] 0.144 | pinometostat 0.224 | [13] -0.168 | [10] -0.085

DLK1 (UniProt P80370)
inactive: [2] 0.028 | IRAK-1-4 Inhibitor I 0.023 | [9] -0.034 | pinometostat 0.099

DOP1A (UniProt Q5JWR5)
inactive: erlotinib 0.177 | [2] 0.009 | [11] -0.152 | [4] 0.035 | ibrutinib -0.093 | [9] -0.054 | [12] 0.092

EHBP1 (UniProt Q8NDI1)
inactive: [1] -0.012 | [3] 0.086 | [5] 0.095 | [6] -0.132 | [7] 0.033 | [8] 0.018 | [10] -0.003

CTNNBL1 (UniProt Q8WYA6)
inactive: [4] -0.032 | ibrutinib 0.046

CWF19L2 (UniProt Q2TBE0)
inactive: erlotinib 0.004 | [1] 0.056 | [11] 0.038 | [3] 0.03 | [14] -0.132 | [5] -0.014 | [6] 0.017 | [7] -0.04 | IRAK-1-4 Inhibitor I 0.029 | [8] -0.075 | ralimetinib 0.014 | [12] 0.184 | [15] 0.02 | pinometostat 0.098 | [10] 0.106

EEF2K (UniProt O00418)
inactive: erlotinib -0.064 | [2] -0.137 | [11] -0.024 | [14] 0.027 | ralimetinib 0.126 | [9] -0.047 | [12] -0.245 | [15] 0.169

FAM118A (UniProt Q9NWS6)
inactive: [1] 0.005 | [2] 0.098 | [3] 0.083 | [4] 0.089 | [14] -0.365 | [5] 0.212 | [6] 0.084 | [7] 0.078 | IRAK-1-4 Inhibitor I -0.009 | ibrutinib 0.045 | [8] -0.212 | ralimetinib -0.21 | [9] -0.207 | [15] -0.125 | pinometostat -0.054 | [13] -0.006 | [10] 0.014

ENTR1 (UniProt Q96C92)
inactive: erlotinib -0.015 | [11] 0.043 | [12] -0.156

CTSS (UniProt P25774)
Sequence of UniProt P25774 (P25774 whole entry, looked up): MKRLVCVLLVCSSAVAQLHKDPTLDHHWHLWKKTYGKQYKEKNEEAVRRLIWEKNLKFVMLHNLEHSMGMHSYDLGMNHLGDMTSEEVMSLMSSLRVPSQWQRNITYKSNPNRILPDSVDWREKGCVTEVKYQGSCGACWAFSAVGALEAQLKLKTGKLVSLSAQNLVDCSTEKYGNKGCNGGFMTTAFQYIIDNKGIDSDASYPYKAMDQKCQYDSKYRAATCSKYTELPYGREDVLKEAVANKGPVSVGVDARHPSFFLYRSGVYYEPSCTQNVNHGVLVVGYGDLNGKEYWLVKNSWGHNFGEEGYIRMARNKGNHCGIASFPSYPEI
inactive: [14] -0.215 | [6] 0.144 | [7] 0.545 | IRAK-1-4 Inhibitor I -0.023 | ralimetinib -0.026 | [15] 0.12 | pinometostat -0.001 | [10] 0.316

FAM241A (UniProt Q8N8J7)
Sequence of UniProt Q8N8J7 (Q8N8J7 whole entry, looked up): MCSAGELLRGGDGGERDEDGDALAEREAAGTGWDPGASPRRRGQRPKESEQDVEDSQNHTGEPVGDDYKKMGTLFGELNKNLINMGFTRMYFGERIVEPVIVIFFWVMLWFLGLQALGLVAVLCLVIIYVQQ
inactive: erlotinib -0.012 | [1] -0.005 | [11] 0.044 | [3] -0.076 | [4] 0.043 | [14] -0.014 | [5] 0.012 | [6] 0.016 | [7] 0.045 | IRAK-1-4 Inhibitor I 0.011 | ibrutinib -0.094 | [8] 0.063 | ralimetinib -0.019 | [12] -0.008 | [15] 0.004 | pinometostat -0.029 | [13] 0.059 | [10] -0.008

DNAJB1 (UniProt M0R128)
inactive: [4] -0.105 | [6] 0.142 | [7] 0.133 | ibrutinib -0.077 | [10] 0.111

DNAJC24 (UniProt Q6P3W2)
Sequence of UniProt Q6P3W2 (Q6P3W2 whole entry, looked up): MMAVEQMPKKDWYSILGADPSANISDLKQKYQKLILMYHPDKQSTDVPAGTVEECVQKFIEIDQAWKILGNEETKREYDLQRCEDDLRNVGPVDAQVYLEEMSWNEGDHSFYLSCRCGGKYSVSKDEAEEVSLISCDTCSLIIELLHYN
inactive: erlotinib -0.114 | [2] 0.123 | [11] 0.062 | [4] -0.053 | [14] -0.084 | [6] -0.047 | [7] -0.158 | IRAK-1-4 Inhibitor I -0.035 | ibrutinib 0.011 | ralimetinib 0.058 | [9] 0.026 | [12] -0.037 | [15] 0.058 | pinometostat -0.019 | [13] 0.062 | [10] -0.023

EPHB4 (UniProt P54760)
inactive: [14] -0.151 | ralimetinib 0.131 | [15] 0.241

FAM135A (UniProt Q9P2D6)
Sequence of UniProt Q9P2D6 (Q9P2D6 whole entry, looked up): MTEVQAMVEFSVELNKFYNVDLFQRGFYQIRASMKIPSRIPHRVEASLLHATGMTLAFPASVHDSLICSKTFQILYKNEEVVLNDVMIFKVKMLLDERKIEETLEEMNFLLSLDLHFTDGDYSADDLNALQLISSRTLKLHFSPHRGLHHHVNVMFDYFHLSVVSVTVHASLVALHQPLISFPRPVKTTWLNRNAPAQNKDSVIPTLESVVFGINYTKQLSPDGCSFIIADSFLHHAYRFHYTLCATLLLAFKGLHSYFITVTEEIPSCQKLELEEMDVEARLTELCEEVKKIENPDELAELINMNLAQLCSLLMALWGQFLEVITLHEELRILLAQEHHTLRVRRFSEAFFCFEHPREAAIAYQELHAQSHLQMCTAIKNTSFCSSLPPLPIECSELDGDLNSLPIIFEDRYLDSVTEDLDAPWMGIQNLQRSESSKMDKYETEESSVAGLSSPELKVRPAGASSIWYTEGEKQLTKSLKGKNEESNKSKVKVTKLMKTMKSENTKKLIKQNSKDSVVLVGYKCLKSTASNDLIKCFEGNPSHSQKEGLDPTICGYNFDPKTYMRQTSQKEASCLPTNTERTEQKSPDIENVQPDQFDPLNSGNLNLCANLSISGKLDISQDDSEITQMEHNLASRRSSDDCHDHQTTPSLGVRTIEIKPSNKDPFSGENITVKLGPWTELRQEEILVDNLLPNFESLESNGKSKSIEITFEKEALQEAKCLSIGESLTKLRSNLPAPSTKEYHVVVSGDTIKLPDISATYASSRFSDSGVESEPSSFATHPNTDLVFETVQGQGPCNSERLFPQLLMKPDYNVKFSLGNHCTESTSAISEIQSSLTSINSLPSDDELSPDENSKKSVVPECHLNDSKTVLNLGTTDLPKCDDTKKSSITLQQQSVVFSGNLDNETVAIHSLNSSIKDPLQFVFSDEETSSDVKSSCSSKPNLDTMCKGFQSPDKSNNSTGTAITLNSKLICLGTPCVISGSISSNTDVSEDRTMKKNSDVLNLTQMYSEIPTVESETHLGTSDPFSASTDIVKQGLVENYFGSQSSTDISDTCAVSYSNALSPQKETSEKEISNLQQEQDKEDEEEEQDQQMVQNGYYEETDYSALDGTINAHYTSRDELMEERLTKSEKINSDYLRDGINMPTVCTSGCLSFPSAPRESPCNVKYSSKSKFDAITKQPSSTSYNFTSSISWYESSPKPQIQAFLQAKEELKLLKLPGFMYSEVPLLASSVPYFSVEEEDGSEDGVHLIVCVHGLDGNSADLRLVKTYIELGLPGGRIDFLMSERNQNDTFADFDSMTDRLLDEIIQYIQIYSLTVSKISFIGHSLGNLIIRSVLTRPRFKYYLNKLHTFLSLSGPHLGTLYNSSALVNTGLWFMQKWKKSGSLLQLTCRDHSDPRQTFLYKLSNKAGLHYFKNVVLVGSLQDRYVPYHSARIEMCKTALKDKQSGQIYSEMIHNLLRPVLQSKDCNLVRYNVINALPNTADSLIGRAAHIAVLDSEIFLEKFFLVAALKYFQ
inactive: erlotinib 0.033 | [2] 0.07 | [11] -0.116 | [9] 0.009 | [12] 0.051 | [13] -0.002

EIF4G1 (UniProt Q04637)
Sequence of UniProt Q04637 (Q04637 whole entry, looked up): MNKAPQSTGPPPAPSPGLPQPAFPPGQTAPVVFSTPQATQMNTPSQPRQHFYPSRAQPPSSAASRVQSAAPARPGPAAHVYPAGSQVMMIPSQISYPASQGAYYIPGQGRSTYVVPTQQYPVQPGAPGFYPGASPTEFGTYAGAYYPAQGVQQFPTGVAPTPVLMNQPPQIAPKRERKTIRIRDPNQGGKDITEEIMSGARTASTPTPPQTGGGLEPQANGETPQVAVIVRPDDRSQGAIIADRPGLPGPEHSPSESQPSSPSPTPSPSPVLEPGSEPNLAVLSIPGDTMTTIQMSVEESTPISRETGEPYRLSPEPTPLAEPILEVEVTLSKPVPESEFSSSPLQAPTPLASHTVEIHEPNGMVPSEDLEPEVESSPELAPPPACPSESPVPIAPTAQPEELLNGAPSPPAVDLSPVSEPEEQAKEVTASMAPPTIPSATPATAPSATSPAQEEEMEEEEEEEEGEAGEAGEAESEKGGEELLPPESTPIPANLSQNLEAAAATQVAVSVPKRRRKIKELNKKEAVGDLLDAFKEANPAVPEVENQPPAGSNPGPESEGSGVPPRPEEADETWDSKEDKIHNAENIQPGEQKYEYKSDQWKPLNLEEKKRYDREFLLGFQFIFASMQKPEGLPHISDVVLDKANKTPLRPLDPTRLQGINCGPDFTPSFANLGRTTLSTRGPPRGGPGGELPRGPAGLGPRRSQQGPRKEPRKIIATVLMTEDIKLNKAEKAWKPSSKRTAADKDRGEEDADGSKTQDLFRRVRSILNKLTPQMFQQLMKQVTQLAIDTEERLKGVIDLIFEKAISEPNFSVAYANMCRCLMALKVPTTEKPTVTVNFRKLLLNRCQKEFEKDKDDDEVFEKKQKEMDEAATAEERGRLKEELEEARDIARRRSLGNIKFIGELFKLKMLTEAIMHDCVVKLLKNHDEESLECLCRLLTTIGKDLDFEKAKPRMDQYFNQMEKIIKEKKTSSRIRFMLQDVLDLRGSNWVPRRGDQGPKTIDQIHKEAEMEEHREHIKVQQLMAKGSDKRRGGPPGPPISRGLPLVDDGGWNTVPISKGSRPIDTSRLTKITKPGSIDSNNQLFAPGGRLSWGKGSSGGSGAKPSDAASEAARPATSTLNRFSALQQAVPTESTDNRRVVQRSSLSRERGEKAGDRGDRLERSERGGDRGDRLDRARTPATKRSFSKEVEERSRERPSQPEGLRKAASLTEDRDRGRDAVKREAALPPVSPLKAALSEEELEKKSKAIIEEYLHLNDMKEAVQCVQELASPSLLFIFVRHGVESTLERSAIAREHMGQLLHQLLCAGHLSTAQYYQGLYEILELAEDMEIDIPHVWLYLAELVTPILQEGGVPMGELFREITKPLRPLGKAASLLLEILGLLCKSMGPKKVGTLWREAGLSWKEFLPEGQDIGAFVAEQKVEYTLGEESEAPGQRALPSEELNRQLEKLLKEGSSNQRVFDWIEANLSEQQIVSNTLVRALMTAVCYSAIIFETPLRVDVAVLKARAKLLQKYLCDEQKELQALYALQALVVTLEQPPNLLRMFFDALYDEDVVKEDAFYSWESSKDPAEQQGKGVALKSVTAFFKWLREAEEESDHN
inactive: [1] 0.171 | [3] 0.018 | [5] -0.356 | [6] -0.301 | [7] -0.425 | [8] -0.334 | [10] 0.067
